PubChem BioAssay (NCI)
This is part of a sample that, as a whole, favours compounds with a hit. Of some 83,000 tested, about 20% had one in any assay.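 For each line, cells grew in 96-well plates with the test compound present at a single concentration for 48 hours.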 A number with no mark means an inactive call. The source made the active and inactive calls. Rule for the calls: active = growth percent below 10; inactive = the rest.

Legend:
Assay in all cases: NCI-60 one-dose screen, 48 h (100 = growth as untreated, 0 = no growth, -100 = all killed)
Conditions in all cases: 10 µM unless noted
DU-145 prostate = system: DU-145 prostate
K-562 leukemia = system: K-562 leukemia
MDA-MB-231 breast = system: MDA-MB-231 breast
RXF 393 renal = system: RXF 393 renal
SF-268 CNS = system: SF-268 CNS
SF-539 CNS = system: SF-539 CNS
UACC-257 melanoma = system: UACC-257 melanoma
M14 melanoma = system: M14 melanoma
MALME-3M melanoma = system: MALME-3M melanoma
SF-295 CNS = system: SF-295 CNS

Row | Structure (SMILES) | growth (DU-145 prostate) | growth (K-562 leukemia) | growth (MDA-MB-231 breast) | growth (RXF 393 renal) | growth (SF-268 CNS) | growth (SF-539 CNS) | growth (UACC-257 melanoma) | growth (M14 melanoma) | growth (MALME-3M melanoma) | growth (SF-295 CNS)
1 | O=C(Nc1ccccc1Cl)Oc1ccc2ccccc2c1 | 107% | 85.3% | 88.7% | 99.6% | 101% | 92.5% | 93.5% | 101% | – | –
2 | COc1cc(Cn2c(-c3ccccc3)cc3c2-c2oncc2CC3)cc(OC)c1OC | -21.1% (active) | 11.8% | 47.1% | 9.54% (active) | 44.8% | -3.28% (active) | 58.8% | 21.9% | – | –
3 | N[C@@H](CO)C(=O)O | 101% | 110% | 93.4% | 108% | 95.1% | 113% | 104% | 107% | – | –
4 | COc1cc(OC)cc(-c2n/c(=C\c3c(O)[nH]c4ccc(Cl)cc34)cc3c2=Nc2ccccc2-3)c1 | 18.4% | 28% | 64.5% | 76.8% | 52.8% | 104% | 108% | 86% | – | –
5 | Cc1cc(C#Cc2ccccc2)ccc1-n1c(/C=C/c2ccc(F)cc2)nc2ccccc2c1=O | 98.5% | 48.5% | 75.9% | 99.1% | 86.4% | 102% | 86.7% | 81.2% | – | –
6 | COc1ccc(/C(=C\c2ccc3c(c2)OCO3)C(=O)Nc2nc3ccccc3s2)cc1 | 102% | – | 102% | 118% | 96% | 104% | 99.7% | 107% | 95.3% | –
7 | COc1ccc2nc(NC(=O)/C(=C/c3cc(OC)c(OC)c(OC)c3)c3ccc(OC)c(OC)c3)sc2c1 | 106% | – | 68.8% | 107% | 99.9% | 102% | 97.2% | 104% | 98% | –
8 | Cc1nc2n[nH]c(N)c2nc1C | 119% | – | 120% | 119% | – | 103% | 96.8% | 125% | 105% | 105%
9 | COc1cc2c(cc1OCCCOc1cc3c(cc1OC)C(=O)N1CCC[C@H]1C=N3)C=CC(C)(C)O2 | – | 71.2% | 88.6% | 94.8% | 91.2% | 126% | 83.9% | 111% | 152% | 123%
10 | CCOc1cccc(/C=N/NC(=O)Cc2ccc(Nc3ccnc(C(F)(F)F)c3)cc2)c1O | 33.2% | – | 26.8% | 51.1% | 18.2% | 17.4% | 21.9% | 3.19% (active) | 34.3% | 47.9%
11 | CCCCCNCCCCCNc1cc(OC)cc2cccnc12 | 104% | – | 88.8% | 68.3% | 95.6% | 87.8% | 101% | 87.3% | 60.2% | –
12 | COc1ccc2c(c1)CCCC21C(=O)Nc2c(Cl)cccc21 (stereo not given) | 93% | – | 77.4% | 86.5% | 75.8% | 73.3% | 83.8% | 38.8% | 63.3% | –
13 | CN(C)c1ccc(Nc2c3ccccc3nc3ccccc23)cc1 | – | 8.82% (active) | 43% | 21.6% | 27.7% | 17.5% | 18.3% | 18.5% | -14% (active) | -7.58% (active)
14 | O=C(CSc1ccc(Cl)cc1)Nc1ccc(-c2nc3ccccc3s2)c(Cl)c1 | – | 34.3% | 93.8% | 78.7% | – | 93.1% | 84.5% | 75.4% | 108% | 22.3%
15 | CC(C)(C)NC(=O)C(OC(=O)C1CCc2cc(F)ccc2O1)c1ccccc1Cl (stereo not given) | – | 103% | 92.4% | 96.3% | – | 108% | 106% | 94.9% | 94.4% | 95.4%
16 | CCCCCCCCCCCC1=NC(C)(C)CN1C(C)(C)CO | – | 57.6% | 57.7% | 56.3% | 69.1% | 57.9% | -23.4% (active) | -84.4% (active) | 62.7% | 90.3%

Row | Structure (SMILES) | growth (DU-145 prostate) | growth (K-562 leukemia) | growth (MDA-MB-231 breast) | growth (RXF 393 renal) | growth (SF-268 CNS) | growth (SF-539 CNS) | growth (UACC-257 melanoma) | growth (M14 melanoma) | growth (MALME-3M melanoma) | growth (SF-295 CNS)
17 | CC(C)=CCC[C@H](C)c1ccc(C)c2c1OCN(CCO)C2 | – | 77.7% | 88.8% | 52.4% | – | 88.2% | 92.3% | 90.9% | 89.5% | 98.6%
18 | O=C(/C=C/c1cc([N+](=O)[O-])ccc1Cl)c1ccccc1 | – | 24.4% | 85.9% | 97.8% | 94.8% | 107% | 104% | 94.1% | 102% | 95.9%
19 | C=CCN(CCOC(=O)c1ccc([N+](=O)[O-])cc1)CCOC(=O)c1ccc([N+](=O)[O-])cc1 | – | 92.3% | 96.2% | 138% | 98% | 110% | 97.8% | 105% | 98.8% | 107%
20 | O=c1c2sc3ccccc3c2nnn1-c1ccc(F)c(Cl)c1 | – | 49.7% | 27.5% | 47.3% | – | 65.4% | 64.1% | 74.7% | 58% | 4.36% (active)
21 | COc1cc(C2=NOC(c3cc(OC)c(OC)c(OC)c3)C2)ccc1OCCCCOc1cc2c(cc1OC)C(=O)N1CCC[C@H]1C=N2 (stereo not given in full) | – | 7.5% (active) | 12.3% | -79% (active) | -29.5% (active) | -89.6% (active) | 13.7% | -43.7% (active) | -72.2% (active) | 13.4%
22 | CCCCCCCCCCCCCCCCCC1=NC(C)(C)CN1C(C)(C)CO | – | -56.6% (active) | -71.6% (active) | -68.7% (active) | -84.6% (active) | -45% (active) | -41% (active) | -100% (active) | -58.1% (active) | 54.3%
23 | CC(=O)c1cccc(Nc2ncnc3ccc(NC(=O)c4ccco4)cc23)c1 | – | 86.9% | 88.4% | 80.6% | – | 103% | 94.7% | 87.4% | 97.8% | 91.9%
24 | CCCCCCCCCCCCCCCC1=NCC[N+]1(CCO)CCO | – | 1.44% (active) | 36.7% | 34.9% | – | 73.3% | 102% | 7.86% (active) | 108% | 76.7%
25 | COc1ccc(CCN2COc3c([C@@H](C)CCC=C(C)C)ccc(C)c3C2)cc1OC | – | 13.1% | 57% | 63.9% | – | 80.5% | 48.1% | 11.5% | 48% | 43.1%
26 | O=C(Nc1ccc2ncnc(Nc3ccc(F)c(Cl)c3)c2c1)c1cccs1 | – | 49.9% | 43.4% | -3.16% (active) | – | 63.5% | 101% | 65% | 66.4% | 46.4%
27 | CCN(CC)c1ccc2nc3c4ccccc4c(=O)cc-3n(-c3ccccc3)c2c1 | – | 6.09% (active) | -24.1% (active) | 6.05% (active) | 15.5% | -30% (active) | -15.8% (active) | -56.8% (active) | -32.3% (active) | -36.7% (active)
28 | COCCn1c(Nc2ccc(C(=O)NO)cc2)nc2ccccc21 | – | 34.6% | 81.5% | 39.1% | 82.3% | 62% | 27.8% | 51.6% | 30.6% | 61.9%
29 | COc1ccc(C(=O)C(CN(C)C)c2ccccc2)cc1 (stereo not given) | – | 12.6% | 33.4% | 18.6% | – | 14.2% | 2.45% (active) | -63% (active) | 45% | 54.3%
30 | Nc1cccc(S(=O)(=O)c2cccc(N)c2)c1 | – | 10.5% | 105% | 138% | 107% | 113% | 119% | 107% | 115% | 100%
31 | O=[N+]([O-])c1ccccc1CN1CCCCC1 | – | 136% | 105% | 104% | 112% | 104% | 110% | 114% | 121% | 112%
